This is an account of results in PubChem BioAssay AID624297 (National Center for Advancing Translational Sciences (NCATS), 2012).

About 6,200 (1.8%) of roughly 340,000 compounds were called active. Entries that show only a call come without a potency. Inconclusive results (about 10%) are left out. Calls come from the whole dose curve; as a rule, active = well fitted activation curve with a large enough effect; inconclusive = small, poorly fitted or top-dose-only effect; inactive = no such curve, though single readings can be large or run the other way. Only a selection was taken, and actives are over-represented in it overall.
Potency is the fitted concentration of half-maximal effect.

The nature of the assay: A quantitative high throughput screen for small molecules that induce DNA re-replication in SW480 colon adenocarcinoma cells. Note: nearly all actives have a fitted effect of over 55% in size. The following applies: Hoechst DNA content imaging, 48 h; series mostly up to 46.1 µM. A digest of the protocol: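 First, 250 cells per well were seeded. Next, compound or vehicle (23 nL) was pinned in, plates sat 48 hr at 37 C. Finally Hoechst was added for 40 min before fluorescence scanning.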
As to `Nc1ccc2c(c1)C(=Cc1cccnc1)c1ccccc1-2`, the Potency entry was “inactive”.

With `COc1ccc(CNC(=O)COC(=O)C(CCSC)N2C(=O)c3ccccc3C2=O)cc1` (stereo not drawn), the Potency result is “inactive”.

Take `COC(=O)C1=C(C)N(C)C(=S)NC1c1ccccc1` (stereo not drawn): the Potency entry is “inactive”.

As to `CC(C)(C)OC(=O)C[C@H]1C/C=C\C[C@@H](CC(=O)N[C@H](CO)Cc2ccccc2)C(=O)NC[C@@H](c2ccccc2)OC1=O`, the Potency result is “inactive”.

As to `N#CCc1ccc(OC(=O)c2cccnc2)cc1`, the Potency result was “inactive”.

On to `CCOC(=O)c1ccc(N/C(=N/S(=O)(=O)c2ccccc2)c2ccccc2)cc1`, for which the Potency was 20.6 µM (active).

For `C=CC[C@H](CC(=O)OC(C)(C)C)C(=O)OC[C@H]1CCCN1C(=O)[C@H](CC=C)CC(=O)N(CCO)Cc1ccccc1`, the Potency result is “inactive”.

`COc1ccc2c(CC(=O)NNC(=O)c3ccccc3F)coc2c1`: the Potency result was “inactive”.

`CCc1ccc(NC(=O)CSc2nc3ccccc3c(=O)n2CCN2CCOCC2)cc1`: the Potency entry is “inactive”.

Regarding `COc1cccc(NC(=O)COc2cccnc2[N+](=O)[O-])c1`, the Potency result was “inactive”.

For `CC(=O)Nc1ccc(OCC(=O)NCc2ccc(C)cc2)cc1`, the Potency result was “inactive”.

In the case of `O=C(N/N=C\c1cc2c(cc1Cl)OCO2)c1ccc(Br)s1`, the Potency is 7.31 µM (active).

Consider `Cc1csc(NC(=O)c2ccc(-c3ccc(Cl)cc3Cl)o2)n1`, for which the Potency is 13 µM (active).

For the molecule `CCCCN(C)C(=O)C1CCN(Cc2ccccn2)CC1`, the re-replication activation was -0.529% [at 9.22 µM] (inactive).

For `CCn1nc(C(=O)NNS(=O)(=O)c2cc(/C=C/C(=O)O)cc(OC)c2OC)c2ccccc2c1=O`, the Potency result was “inactive”.

As for `O=C(COC(=O)c1ccc([N+](=O)[O-])o1)NC12CC3CC(CC(C3)C1)C2`, the Potency entry is “inactive”.

With `CCO[C@H]1OC(C(=O)NCc2ccccc2)=C[C@@H](c2coc3ccccc3c2=O)[C@@H]1CCCO`, the Potency result is “inactive”.

For `Cn1nc(-c2ccccc2)c(CSc2cccc(Cl)c2)c1Cl`, the Potency is 16.4 µM (active).

With `Nc1nonc1-n1nnc(C(=O)N/N=C/c2cc(Br)ccc2O)c1CSC1=NCCS1`, the Potency is 13 µM (active).

For the molecule `CN(C)C(=O)CCc1ccc2c3c([nH]c2c1)[C@]1(C)[C@@H](C(=O)N2CCCCC2)C[C@H](CC(=O)NCCC2=CCCCC2)C(=O)N1CC3`, the Potency result was “inactive”.

Take `COc1ccc(-c2c(C)cc3oc(=O)cc(-c4ccccc4)c3c2C)cc1F`: the Potency result is “inactive”.

With `COc1ccc(CNC(=O)C2CC(c3ccc(C(F)(F)F)cc3)=NO2)cc1` (stereo not drawn), the Potency result was “inactive”.

As for `CCOC(=O)[C@H]1[C@H]2COc3cc(OC)ccc3[C@@H]2N2C(=O)CN(Cc3ccc(Cl)cc3)C(=O)[C@@]12C`, the Potency result is “inactive”.

Consider `COc1cc(OC)cc(C(=O)NCC(=O)N2CCCCCCC2)c1`, for which the Potency entry is “inactive”.

For the molecule `CN(C)S(=O)(=O)c1cccc(NC(=S)NCc2ccc3c(c2)OCO3)c1`, the Potency entry is “inactive”.

As for `Cc1cc(N2CCCC2)ccc1NC(=O)COc1ccc(Cl)cc1`, the Potency result was “inactive”.

As to `CCOC(=O)C(C)n1cnc2c(nnn2-c2cccc(OC)c2)c1=O` (stereo not drawn), the Potency result was “inactive”.

As for `CCNC(=S)N1CCN(S(=O)(=O)c2ccc(Cl)s2)CC1`, the Potency entry was “inactive”.

On to `Cc1c(CC(=O)NCCCCCC(=O)O)c(=O)oc2cc3occ(-c4ccccc4)c3cc12`, for which the Potency result is “inactive”.

On to `Oc1ccccc1/C=N/n1c(-c2cccs2)n[nH]c1=S`, for which the Potency result was “inactive”.

On to `O=C(COC(=O)c1c2c(nc3ccccc13)CCCC2)c1ccc(Br)s1`, for which the Potency result was “inactive”.

On to `COc1ccc(O)c(C=Nc2cc(C)on2)c1`, for which the Potency entry is “inactive”.

With `COc1cc(C(=O)NC2CCN(C)CC2)ccc1Nc1ncc2c(n1)N(C1CCC(O)CC1)CCC(=O)N2C` (stereo not drawn), the Potency result was “inactive”.

As for `COc1cccc(CC(=NO)c2cccc(OC)c2)c1`, the Potency entry was “inactive”.

Take `CCCN(CC(=O)Nc1ccccc1C)C(=O)c1ccc(OCC(=O)N2CCOCC2)c(OCC)c1`: the Potency result was “inactive”.

For the molecule `O=C(c1cc(=O)c2ccccc2o1)N1CCN(c2ccccc2)CC1`, the Potency result is “inactive”.

For the molecule `COC(=O)c1ccccc1NC(=O)Cc1ccccc1OC`, the Potency result was “inactive”.

Regarding `COc1ccc(CN2C(CC(=O)Nc3cccnc3)c3ccc(C(F)(F)F)cc3S2(=O)=O)cc1` (stereo not drawn), the re-replication activation is -6.2% [at 9.22 µM] (inactive).

Turning to `CN(C)CCNC(=O)c1[nH]nc2c1CCc1ccccc1-2`, the Potency entry was “inactive”.

`CNN/C(N=Cc1ccc([N+](=O)[O-])s1)=N\S(=O)(=O)c1cc(C)c(Cl)cc1SCc1ccccc1`: the Potency entry was “inactive”.

Consider `CCCn1nc(NC(=O)C(C)C)c2cc3cc(OC)ccc3nc21`, for which the Potency is 9.2 µM (active).

`O=C(O)c1ccc(NC(=O)C2CCCCC2)cc1`: the Potency entry is “inactive”.

As for `Cc1ccc(NC(=O)CC(=O)Nc2ccc(C)cc2)cc1`, the Potency result is “inactive”.

Turning to `CCc1nc(C)cn1S(=O)(=O)c1cc(OC)c(C)cc1C`, the Potency entry was “inactive”.

Turning to `CCCCCCOc1ccc(OC(=O)c2cccnc2)cc1`, the Potency was 8.2 µM (active).

Turning to `Cc1noc(C)c1NC(=O)Nc1cccc2c1O[C@H](CN(C)S(=O)(=O)c1c(C)noc1C)[C@@H](C)CN([C@H](C)CO)C2=O`, the Potency entry was “inactive”.

Turning to `Nc1ncnc2c1cnn2C1CC(O)C(CO)O1` (stereo not drawn), the Potency entry was “inactive”.

As to `COc1ccc(-c2c(C)cc3oc(=O)cc(-c4ccccc4)c3c2C)cc1OC`, the Potency entry is “inactive”.

As for `NS(=O)(=O)c1ccc(NC(=O)COC(=O)c2ccco2)cc1`, the Potency result was “inactive”.

`NC(=O)C1(Nc2ccc(-c3ccccc3)cc2)CCCC1`: the Potency result is “inactive”.

Consider `CN1C(=O)c2ccc(NC(=O)c3c(F)c(F)c(F)c(F)c3F)cc2C1=O`, for which the Potency entry was “inactive”.

For the molecule `CCOC(=O)c1sc(NC(=O)COc2ncnc3ccccc23)c(C(=O)OCC)c1C`, the Potency entry was “inactive”.

Take `COc1ccc(C(CNC(=O)COc2ccccc2OC)N2CCCCC2)cc1` (stereo not drawn): the Potency entry is “inactive”.

Take `COc1cc(OC)c2c(-c3cccc(-c4cccc(N)c4)c3)cc(=O)oc2c1`: the Potency is 3.66 µM (active).

On to `O=[N+]([O-])c1ccccc1NCc1ccc(Cl)cc1`, for which the Potency result is “inactive”.

With `CCOC(=O)CSC1=C(C#N)C(c2sccc2C)CC(=O)N1` (stereo not drawn), the Potency is 5.01 µM (active).

For `COc1cccc(C(=O)Nc2ccc(N3CCN(C(=O)c4ccco4)CC3)cc2)c1`, the Potency was 18.4 µM (active).

Consider `COc1ccc(CCNC(=O)c2ccc(NC(=O)CC3SC(N4CCCCC4)=NC3=O)cc2)cc1OC` (stereo not drawn), for which the Potency entry is “inactive”.

As for `COc1ccc(C)c(Cn2c(-c3nonc3N)nc3ccccc32)c1`, the Potency was 5.17 µM (active).

For the molecule `O=C(Nc1nnc(Cc2ccc(Cl)cc2)s1)c1cccnc1`, the Potency was 18.4 µM (active).

`C#CCOCCOCCOCCNc1nc(N2CCN(C(=O)[C@H](CCCN=C(N)N)n3cc(C(N)[C@@H](C)CC)nn3)CC2)nc(N2CCN(C(=O)[C@H](CO)n3cc([C@@H](N)C(C)C)nn3)CC2)n1` (stereo partly drawn): the Potency entry was “inactive”.

For the molecule `Cc1ccc(CN2CCC(n3nccc3NC(=O)CCCc3ccccc3)CC2)o1`, the Potency entry is “inactive”.

As to `CCc1nc(C)cn1S(=O)(=O)c1cc([N+](=O)[O-])ccc1Cl`, the Potency was 4.11 µM (active).

On to `O=C(Cc1ccc(Cl)cc1)NC(=S)Nc1ccccc1O`, for which the Potency result was “inactive”.

Turning to `Cc1ccc(S(=O)(=O)C2(S(=O)(=O)c3ccc(C)cc3)CCCC2)cc1`, the Potency is 4.47 µM (active).

In the case of `COc1ccc2sc(-c3ccc(S(C)(=O)=O)cc3)c(-c3ccc(C(N)=O)cc3)c2c1`, the Potency result was “inactive”.

As to `COc1ccc2c(c1OC)C(=O)OC2Nc1nc(-c2ccccc2)cs1` (stereo not drawn), the Potency was 6.51 µM (active).

For the molecule `CCCCCCc1ccc(O)cc1O`, the Potency entry was “inactive”.
